Measurements: ChEMBL document CHEMBL3988442, “University of Dundee, Small-Polar-MMV Screening Library” (2021)
For some assays here: Entries with a potency or affinity are not part of this list.

Columns and labels:
Parameters in all cases: scale not given: direction of the effect not stated beside the values
[1] = target: Protein translocase subunit SecA (Escherichia coli (strain K12)) (UniProt P10408); assay: Assay to Identify E. coli SecA ATPase Inhibitors; assay type: functional; conditions: 30 µM
[2] = target: T1, Ubiquitin-activating enzyme e1, putative (Leishmania donovani (strain BPK282A1)) (UniProt E9BSI1); assay: Leishmania donovani Ubiquitin Activating Enzyme (LdE1); assay type: functional; conditions: 30 µM
T1 sequence (whole entry): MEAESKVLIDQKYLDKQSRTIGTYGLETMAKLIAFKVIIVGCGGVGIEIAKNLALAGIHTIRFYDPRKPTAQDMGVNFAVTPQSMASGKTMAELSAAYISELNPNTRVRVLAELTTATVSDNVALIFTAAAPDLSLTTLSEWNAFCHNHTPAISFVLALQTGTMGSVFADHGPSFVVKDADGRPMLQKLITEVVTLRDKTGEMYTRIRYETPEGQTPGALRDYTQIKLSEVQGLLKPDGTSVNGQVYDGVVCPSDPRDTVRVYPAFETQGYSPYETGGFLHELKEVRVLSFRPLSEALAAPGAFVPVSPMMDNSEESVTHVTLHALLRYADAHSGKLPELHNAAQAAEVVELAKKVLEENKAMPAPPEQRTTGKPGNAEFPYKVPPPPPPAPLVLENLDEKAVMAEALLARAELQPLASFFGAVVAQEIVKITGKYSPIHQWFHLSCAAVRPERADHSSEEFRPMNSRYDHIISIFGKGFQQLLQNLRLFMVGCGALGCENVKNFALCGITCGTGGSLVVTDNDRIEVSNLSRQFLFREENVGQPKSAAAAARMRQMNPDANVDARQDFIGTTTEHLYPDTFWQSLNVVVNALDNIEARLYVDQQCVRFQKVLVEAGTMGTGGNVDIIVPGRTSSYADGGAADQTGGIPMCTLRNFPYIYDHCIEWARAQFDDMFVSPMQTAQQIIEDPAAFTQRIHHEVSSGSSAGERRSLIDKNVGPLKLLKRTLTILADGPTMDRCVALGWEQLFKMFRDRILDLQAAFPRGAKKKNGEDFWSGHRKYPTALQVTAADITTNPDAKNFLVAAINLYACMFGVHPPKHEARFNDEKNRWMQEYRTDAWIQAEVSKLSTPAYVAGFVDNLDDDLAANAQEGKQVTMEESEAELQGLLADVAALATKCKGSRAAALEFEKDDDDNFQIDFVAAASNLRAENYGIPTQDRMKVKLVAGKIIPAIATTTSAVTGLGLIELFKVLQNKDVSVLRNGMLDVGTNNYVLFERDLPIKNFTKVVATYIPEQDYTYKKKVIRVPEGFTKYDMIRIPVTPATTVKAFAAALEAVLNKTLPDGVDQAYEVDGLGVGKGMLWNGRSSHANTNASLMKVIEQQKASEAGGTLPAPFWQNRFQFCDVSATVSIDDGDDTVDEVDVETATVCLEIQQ

[3] = target: AMP-activated protein kinase, AMPK (Homo sapiens) (UniProt P54646+O43741+P54619+Q9UGJ0+Q9Y478+Q13131+Q9UGI9); assay: AMP-dependent Kinase enzyme assay. An in vitro enzyme assay that detects ADP turnover that is directly proportional to AMPK activity. This uses naive AMPK that is activated during the assay with MK-8722; assay type: functional; conditions: 30 µM
[4] = target: Sialic acid-binding Ig-like lectin 9 (Homo sapiens) (UniProt Q9Y336); assay: Hs-Siglec9 ALPHAscreen SOP 20170721; conditions: 10 µM
[5] = tested on: Trypanosoma cruzi; assay: Trypanosoma cruzi phosphomannomutase and mannose-1-phosphate guanylyltransferase assay; assay type: functional; conditions: 10 µM
[6] = target: T2, Arginase-2, mitochondrial (Homo sapiens) (UniProt P78540); assay: in vitro enzyme assay to detect the production of urea directly proportional to the activity of Arginase II; assay type: functional; conditions: 33.3 µM; also: in the data most compounds retested in dose-response had high values
T2 sequence (whole entry): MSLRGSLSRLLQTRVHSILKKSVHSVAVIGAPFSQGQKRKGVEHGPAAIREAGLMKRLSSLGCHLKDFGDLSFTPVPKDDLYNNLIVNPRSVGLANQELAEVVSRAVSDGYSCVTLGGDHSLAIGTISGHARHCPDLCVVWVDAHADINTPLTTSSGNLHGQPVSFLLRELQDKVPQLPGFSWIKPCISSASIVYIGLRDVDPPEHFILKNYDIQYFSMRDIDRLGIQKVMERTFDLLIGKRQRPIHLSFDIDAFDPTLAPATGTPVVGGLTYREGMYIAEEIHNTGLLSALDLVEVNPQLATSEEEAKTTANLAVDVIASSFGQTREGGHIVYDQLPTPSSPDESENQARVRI

[7] = target: T3, Proteasome subunit beta (Trypanosoma cruzi) (UniProt O96673); assay: Trypanosoma cruzi proteasome chymotrypsin-like activity (TcProtChymo) assay.; also: in the data most compounds retested in dose-response had high values; assay type: functional; conditions: 9.37 µM
T3 sequence (whole entry): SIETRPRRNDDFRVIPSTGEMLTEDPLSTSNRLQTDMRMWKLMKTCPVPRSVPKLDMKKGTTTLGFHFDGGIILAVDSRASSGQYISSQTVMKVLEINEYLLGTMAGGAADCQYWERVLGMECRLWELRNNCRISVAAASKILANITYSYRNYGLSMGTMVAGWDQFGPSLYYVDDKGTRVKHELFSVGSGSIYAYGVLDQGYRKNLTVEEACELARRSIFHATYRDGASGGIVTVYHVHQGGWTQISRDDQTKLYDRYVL

[8] = organism: Homo sapiens; assay: To identify inhibition of the IFN signalling (Jak-Stat) pathway via expression of an eGFP reporter gene under the control of an IFN-stimulated response element (ISRE) containing MxA promoter.; assay type: functional; conditions: 30 µM
[9] = target: T4, Tyrosyl-tRNA synthetase, putative (Trypanosoma cruzi (strain CL Brener)) (UniProt Q4DSP6); assay: Trypanosoma cruzi tyrosyl tRNA synthetase (TcYRS) _High Tyrosine SOP; assay type: functional; conditions: 30 µM; also: in the data most compounds retested in dose-response had high values
T4 sequence (whole entry): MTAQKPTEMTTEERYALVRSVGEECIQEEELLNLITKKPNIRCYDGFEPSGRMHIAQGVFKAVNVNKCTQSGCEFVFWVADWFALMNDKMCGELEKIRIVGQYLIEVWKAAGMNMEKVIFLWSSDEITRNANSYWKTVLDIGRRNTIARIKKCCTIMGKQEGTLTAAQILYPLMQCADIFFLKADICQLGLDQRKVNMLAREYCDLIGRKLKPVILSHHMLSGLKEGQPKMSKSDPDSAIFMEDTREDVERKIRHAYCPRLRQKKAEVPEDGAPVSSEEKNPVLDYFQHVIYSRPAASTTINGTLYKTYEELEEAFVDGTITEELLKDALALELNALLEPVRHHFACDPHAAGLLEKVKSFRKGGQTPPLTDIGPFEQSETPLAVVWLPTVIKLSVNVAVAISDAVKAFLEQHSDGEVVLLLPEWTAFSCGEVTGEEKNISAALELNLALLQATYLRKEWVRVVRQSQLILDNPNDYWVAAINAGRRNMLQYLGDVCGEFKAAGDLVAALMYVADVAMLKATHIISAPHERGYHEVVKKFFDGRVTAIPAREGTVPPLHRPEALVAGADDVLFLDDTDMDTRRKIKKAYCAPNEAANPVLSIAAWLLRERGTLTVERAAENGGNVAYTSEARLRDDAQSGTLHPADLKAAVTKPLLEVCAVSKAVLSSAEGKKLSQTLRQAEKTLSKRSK

[10] = target: T4, Tyrosyl-tRNA synthetase, putative (Trypanosoma cruzi (strain CL Brener)); assay: Trypanosoma cruzi tyrosyl tRNA synthetase (TcYRS) SOP; assay type: functional; conditions: 30 µM
[11] = target: Chromo domain-containing protein 1 (Saccharomyces cerevisiae (strain ATCC 204508 / S288c) (Baker's yeast)) (UniProt P32657); assay: ScCHD-1 Enzyme Inhibition Assay; assay type: functional; conditions: 30 µM; also: in the data most compounds retested in dose-response had high values
Sequence of Chromo domain-containing protein 1 (Saccharomyces cerevisiae (strain ATCC 204508 / S288c) (Baker's yeast)) (P32657 whole entry, the tested form may be a part): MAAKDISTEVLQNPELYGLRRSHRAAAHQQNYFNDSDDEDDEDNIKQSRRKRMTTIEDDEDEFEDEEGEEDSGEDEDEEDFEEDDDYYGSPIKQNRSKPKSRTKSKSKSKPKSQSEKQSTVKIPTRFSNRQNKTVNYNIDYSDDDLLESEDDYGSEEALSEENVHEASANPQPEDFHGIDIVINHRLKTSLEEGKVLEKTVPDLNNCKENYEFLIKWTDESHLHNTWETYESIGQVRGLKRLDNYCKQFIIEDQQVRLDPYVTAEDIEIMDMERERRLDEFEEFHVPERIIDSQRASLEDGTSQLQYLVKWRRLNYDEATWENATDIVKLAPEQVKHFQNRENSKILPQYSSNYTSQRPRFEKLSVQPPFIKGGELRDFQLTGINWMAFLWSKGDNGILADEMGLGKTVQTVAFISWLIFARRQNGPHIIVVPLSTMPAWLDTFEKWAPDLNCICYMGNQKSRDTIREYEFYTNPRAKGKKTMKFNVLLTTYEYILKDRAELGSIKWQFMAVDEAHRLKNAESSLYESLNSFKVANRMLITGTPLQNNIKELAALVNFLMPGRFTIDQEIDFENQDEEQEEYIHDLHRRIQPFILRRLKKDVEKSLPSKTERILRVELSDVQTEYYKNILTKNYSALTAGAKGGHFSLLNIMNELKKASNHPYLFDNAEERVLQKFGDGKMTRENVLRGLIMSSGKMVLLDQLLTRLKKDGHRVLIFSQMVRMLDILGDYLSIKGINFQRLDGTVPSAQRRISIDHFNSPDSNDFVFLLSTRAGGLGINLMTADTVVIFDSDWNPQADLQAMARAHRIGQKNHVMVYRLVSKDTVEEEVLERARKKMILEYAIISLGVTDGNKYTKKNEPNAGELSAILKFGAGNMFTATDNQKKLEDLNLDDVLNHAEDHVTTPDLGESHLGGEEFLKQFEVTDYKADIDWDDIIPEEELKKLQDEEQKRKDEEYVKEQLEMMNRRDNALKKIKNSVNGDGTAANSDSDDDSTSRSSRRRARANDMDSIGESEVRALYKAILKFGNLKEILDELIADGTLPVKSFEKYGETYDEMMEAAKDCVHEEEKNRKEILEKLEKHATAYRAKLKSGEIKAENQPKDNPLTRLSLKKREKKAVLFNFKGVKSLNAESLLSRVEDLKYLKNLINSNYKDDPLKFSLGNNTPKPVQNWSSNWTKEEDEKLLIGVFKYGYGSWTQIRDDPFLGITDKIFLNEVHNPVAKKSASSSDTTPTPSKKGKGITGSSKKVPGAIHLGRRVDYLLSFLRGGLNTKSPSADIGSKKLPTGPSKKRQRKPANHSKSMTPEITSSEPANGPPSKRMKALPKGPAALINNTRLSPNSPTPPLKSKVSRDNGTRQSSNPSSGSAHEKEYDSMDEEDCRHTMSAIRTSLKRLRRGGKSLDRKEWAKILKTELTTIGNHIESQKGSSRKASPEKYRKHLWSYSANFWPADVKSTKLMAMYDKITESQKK

Sequence of Sialic acid-binding Ig-like lectin 9 (Homo sapiens) (Q9Y336 whole entry): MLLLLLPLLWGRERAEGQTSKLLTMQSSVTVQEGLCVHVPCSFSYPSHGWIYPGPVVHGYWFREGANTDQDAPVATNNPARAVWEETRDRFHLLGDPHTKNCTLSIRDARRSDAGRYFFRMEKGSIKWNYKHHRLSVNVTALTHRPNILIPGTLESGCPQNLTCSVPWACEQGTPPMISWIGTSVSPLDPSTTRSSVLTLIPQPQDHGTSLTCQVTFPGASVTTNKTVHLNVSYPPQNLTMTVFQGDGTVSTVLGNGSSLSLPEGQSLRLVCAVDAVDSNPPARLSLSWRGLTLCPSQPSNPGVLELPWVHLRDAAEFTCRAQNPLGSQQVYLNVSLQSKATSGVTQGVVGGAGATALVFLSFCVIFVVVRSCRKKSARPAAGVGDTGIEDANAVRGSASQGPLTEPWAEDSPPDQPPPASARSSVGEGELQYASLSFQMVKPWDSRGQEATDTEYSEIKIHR
Sequence of Protein translocase subunit SecA (Escherichia coli (strain K12)) (P10408 whole entry): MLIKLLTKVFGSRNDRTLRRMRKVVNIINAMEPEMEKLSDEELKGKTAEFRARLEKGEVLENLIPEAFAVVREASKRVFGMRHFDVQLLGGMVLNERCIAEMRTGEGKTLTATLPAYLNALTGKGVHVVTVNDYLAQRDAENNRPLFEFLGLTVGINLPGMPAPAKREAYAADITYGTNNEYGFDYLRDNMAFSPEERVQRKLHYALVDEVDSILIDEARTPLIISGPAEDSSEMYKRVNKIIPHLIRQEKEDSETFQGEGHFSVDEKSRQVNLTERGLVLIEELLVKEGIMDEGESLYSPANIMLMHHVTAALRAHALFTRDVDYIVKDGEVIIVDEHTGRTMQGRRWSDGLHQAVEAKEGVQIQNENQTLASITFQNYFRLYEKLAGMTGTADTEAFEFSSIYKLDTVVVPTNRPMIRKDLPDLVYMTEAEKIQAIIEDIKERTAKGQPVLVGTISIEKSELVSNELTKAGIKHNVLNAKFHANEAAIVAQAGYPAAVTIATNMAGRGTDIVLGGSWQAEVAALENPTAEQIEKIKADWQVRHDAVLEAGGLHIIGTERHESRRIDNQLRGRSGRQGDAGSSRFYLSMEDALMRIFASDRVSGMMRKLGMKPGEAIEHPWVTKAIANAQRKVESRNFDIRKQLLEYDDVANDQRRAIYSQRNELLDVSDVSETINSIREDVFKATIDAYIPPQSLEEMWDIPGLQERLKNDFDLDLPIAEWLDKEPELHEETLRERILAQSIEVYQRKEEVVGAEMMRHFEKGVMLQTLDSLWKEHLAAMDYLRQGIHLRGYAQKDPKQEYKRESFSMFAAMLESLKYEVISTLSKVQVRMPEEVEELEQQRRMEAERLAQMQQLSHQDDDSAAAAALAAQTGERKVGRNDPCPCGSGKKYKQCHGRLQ

SMILES	Percent Effect [1] [%]	Percent Effect [2] [%]	Percent Effect [3] [%]	Percent Effect [4] [%]	Percent Effect [5] [%]	Percent Effect [6] [%]	Percent Effect [7] [%]	Percent Effect [8] [%]	Percent Effect [9] [%]	Percent Effect [10] [%]	Percent Effect [11] [%]
CC(NC(=O)NCCCn1ccnc1)c1ccc2c(c1)CCC(=O)N2 (configuration not stated)	-5.85	22.8	0.7	-8	8.4	-2.66	13	10.8	5.42	24.1	-6.95
CNc1nc2c(s1)C(c1cccc(F)c1F)CC(=O)N2 (configuration not stated)	-2.38	13.2	-61.3	-2.61	0.876	4.73	18.9	7.67	-11.7	-13	-8.74
CNC(=O)c1cnc(/C=C/c2cc(OC)c(OC)c(OC)c2)s1	-3.62	16.2	-4.03	8.07	1.56	21.2	16	40.4	9.9	18.3	-13
Cc1ncoc1C(=O)N1C[C@H]2CCC[C@@]2(COCC2CCOCC2)C1	-3.5	0	4.71	-0.295	1.66	1.59	22.3	-6.69	2.16	7.69	5.48
O=C(Cn1cccnc1=O)NC(Cc1cccs1)c1ccccn1 (configuration not stated)	-3.91	9.46	6.77	0.0436	2.57	5.8	8.27	15.5	5.38	11.7	-11.5
COc1ccc(CN(C)[C@@H]2CN(C(=O)c3cccs3)C[C@H]2O)cc1	-3.27	6.76	10.4	2.59	-6.13	-2.09	10.6	15.6	5.38	9.09	-9
O=C(NC(CO)CO)c1coc(COc2cccc(F)c2)n1	-2.81	18.9	1.42	15.9	2.44	10.2	9.19	-0.407	7.53	21	-4.2
COc1cccc(COCC(=O)N2CCCC(n3ccnc3)C2)c1 (configuration not stated)	-4.67	18.9	21.3	-4.82	-6.13	0.802	3.06	10.7	6.4	11.1	-5.14
Cc1cnc2c(c1NCc1ccncc1)c(=O)n(C)c(=O)n2C	-2.14	0	5.25	-12.3	-5.68	-11.4	17.6	29.2	4.3	10	-2.51
Cn1cnnc1C1CCCN(C(=O)Cc2ccc3c(c2)OCCO3)C1 (configuration not stated)	-1.87	13	-0.424	-2.52	3.82	-1.05	13.7	13.2	7.62	18.8	-15.4
COc1ccc(NC(=O)CNc2ccc(Br)cc2F)cc1	-3.43	5.26	9.89	2.32	-0.487	0	17.7	39.2	-14.9	-13	-4.78
O=C(NCC1CC1)[C@H]1CC[C@@H]2[C@@H](CCN2Cc2ccoc2)O1	-9.56	16.2	-3.1	26	4.99	3.23	4.72	-7.7	4.3	6.17	-12.2
Fc1ccc(-c2cnc(CN3CCCC3Cn3cccn3)o2)cc1 (configuration not stated)	-4.06	7.59	-2.14	-12.9	-4.82	7.22	12.7	24.8	2.46	13.9	-1.62
O=C(CCc1nccs1)N1CCN(c2ncccn2)CC1	-10.4	-7.79	-1.74	-4.24	7.93	-0.632	9.3	1.03	5.71	18.8	-11
Cc1nc(C2CCCN2CC(=O)N2CCCc3ccccc32)no1 (configuration not stated)	-2.99	-13.2	-3.99	5.27	6.77	3.45	0	6.64	4.41	4.88	-4.73
Cc1nc(CN2CCCC(N(C)Cc3nnsc3Cl)C2)no1 (configuration not stated)	-5.44	5.2	0.941	-5.57	6.76	-5.26	2.99	-2.55	5.71	7.06	-13.5
CC(=O)N1CCCC(Cc2cncc(Br)c2)CC1 (configuration not stated)	-8.44	12.2	-0.231	1.66	2.77	-2.09	16.4	24.7	5.38	6.49	-26.1
Cc1occc1C(=O)N1CCC[C@]2(C[C@@H](OCc3ccncc3)CO2)C1	0.103	10.7	1.3	1.1	-1.16	-23.5	16.4	-0.395	7.29	22.5	-5.63
Cc1cc(CN(C)C2CCCN(Cc3noc(C4CC4)n3)C2)no1 (configuration not stated)	-2.13	15.8	-10.8	-8.06	-9.62	-1.8	12.4	15.9	1.48	3.7	-9.14
CN(C)c1nc2c(c(=O)[nH]1)CCN(C(=O)c1cccc3nccnc13)C2	1.03	18.2	-1.68	4.82	1.87	-33.1	19.1	29.3	8.6	16.1	-3.03
CCn1cc2c(n1)CN(Cc1ccoc1)CC2COCC1CC1 (configuration not stated)	-5.08	-10.8	-0.58	2.38	6.64	-1.67	7.69	-8.7	11.9	8.54	-4.61
CCN1CCN(c2nc(C(C)C)nc3c(C)nn(CC)c23)CC1	-8.3	0	-2.21	5.36	-1.28	-5.52	-0.832	1.81	-2.15	-48.1	-0.207
